Screens deposited in PubChem by several laboratories.
In the library only some 2.2% were active in any assay of this set; here they are far more common.
TWEAK Fn14 block: blocks TWEAK-Fn14 interaction in a reporter cell assay; TWEAK-stimulated Fn14 reporter cells, luciferase luminescence, 8 h; 2% of 360,000 active; AID 1159606; inhibition, % at 10 µM; in the data active = inhibition above about 50%
TROY NFkB inh: TROY signaling inhibition. 0.98% of 360,000 active. inhibition, % at 10 µM. Q293 LMP1-TROYcd NF-kB luciferase reporter, 4 h;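 active = compounds whose plate-normalised and pattern-corrected inhibition of the luciferase reporter signal at the single screening dose is 50% or more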
LGR2 inh: inhibitors of bursicon-induced Drosophila LGR2 receptor cAMP signaling. HEK293 LGR2, CRE-luciferase, bursicon-stimulated, 4 h. inhibition, % at 9.99 µM. 0.35% of 380,000 active. AID 720647;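 active = drop in luminescence signal, shown as inhibition above about 50% in the replicate tests, limit read from the data, passing the limit was not always enough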;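 note: agonist challenge used bursicon conditioned medium at about half maximal strength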
HSP90 refold inh: inhibitors of HSP90 luciferase refolding in rabbit reticulocyte lysate | luciferase refolding luminescence, 3 h | inhibition, % at 5.6 µM | 0.91% of 290,000 active | AID 1789;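 active = inhibition above the screen-wide mean plus 3 SD, computed separately per campaign, cut at about 16% in these data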;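 note: 0% = DMSO wells and 100% = 60 µM geldanamycin wells; inhibitors lower the luminescence because luciferase stays unfolded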
* = called active by the depositor; ? = inconclusive; . = not tested or not shown.

SMILES	TWEAK Fn14 block	TROY NFkB inh	LGR2 inh	HSP90 refold inh
C[C@H](CO)N1C[C@H](C)[C@@H](CN(C)Cc2ccc(C(=O)Nc3ccccc3N)cc2)Oc2ccc(NC(=O)CCN3CCOCC3)cc2C1=O	.	.	-4.5	.
O=C(C[C@H]1C=C[C@H](NC(=O)C2CCOCC2)[C@H](CO)O1)Nc1nccs1	.	.	0.1	.
O=C(C[C@@H]1CC[C@H](NC(=O)Nc2ccc3c(c2)OCO3)[C@@H](CO)O1)NCCCN1CCOCC1	.	.	10.1	.
COc1ccc(NC(=O)Nc2cccc3c2O[C@H](CN(C)C(=O)Nc2c(C)noc2C)[C@@H](C)CN([C@@H](C)CO)C3=O)cc1	.	.	2.6	.
COc1ccc(/C=N/Nc2ncnc3sc(C)c(C)c23)cc1	5.4	10.0	-10.3	-2.3
CCOc1ccc(Br)cc1S(=O)(=O)Nc1cccc(S(=O)(=O)N(C)c2ccccc2)c1	45.2	77.2*	18.6	7.0
Cc1cc(=O)[nH]c(NCc2ccccc2)n1	-23.9	2.1	0.4	16.2*
CN(C)C(=O)[C@@H]1[C@@H](CO)[C@@H]2Cn3c(ccc(/C=C/c4ccccc4)c3=O)[C@@H]2N1C(=O)c1cnccn1	.	.	-0.9	.
Cc1csc(NC(=O)c2cc3c(s2)CCC3)n1	68.0*	-46.7	.	2.7
Fc1cccc(-c2cc3nc4c(c(N5CCC6(CC5)OCCO6)n3n2)CCCC4)c1	54.4*	41.8	.	10.0
C[C@@H]1CN([C@@H](C)CO)C(=O)c2cc(NC(=O)CCCCCC(=O)Nc3ccccc3N)ccc2O[C@@H]1CN(C)Cc1ccncc1	.	.	13.6	.
CCOC(=O)Cc1csc(SCC(=O)c2c(N)n(CC(C)C)c(=O)n(C)c2=O)n1	22.1	25.4	.	-0.2
C[C@@H]1CCCCO[C@@H](CN(C)Cc2ccc(C(=O)O)cc2)[C@H](C)CN([C@H](C)CO)C(=O)c2cc(NC(=O)Cc3ccccc3)ccc2O1	.	.	-8.6	.
CCOc1ccc(-c2nnc(-c3cccs3)o2)cc1OCC	-23.2	-97.9	.	-0.1
CCc1noc(C)c1C(=O)OCC(=O)Nc1nc(-c2ccc(F)c(F)c2)cs1	8.1	53.5*	.	.
CCOC(=O)/C(=C\c1cccc(O)c1)c1nc2sc(C)c(C)c2c(=O)[nH]1	101.1*	37.5	83.9*	4.7
CCc1cc2c(COC(=O)c3cccc(NS(C)(=O)=O)c3)cc(=O)oc2cc1O	54.7*	52.8*	-20.2	3.5
CC(=O)Nc1ccc(S(=O)(=O)c2ccnc3cc(Cl)ccc23)cc1	77.2*	22.2	?	.
COc1cc(NC(=O)c2cccc3c(-c4cccnc4)coc23)cc(OC)c1OC	79.8*	68.4*	85.6*	.
O=C(O)Cc1ccc(C(=O)c2ccccc2)s1	3.7	-4.6	.	-3.5
CCc1cccc(CC)c1NC(=O)/C(C#N)=C/c1ccccc1C(F)(F)F	82.8*	42.2	40.8	-0.9
Cc1noc(C)c1NC(=O)Nc1cccc2c1O[C@H](CN(C)S(C)(=O)=O)[C@H](C)CN([C@@H](C)CO)C2=O	.	.	-6.5	.
CCc1ccc(OCC(=O)Nc2ccc(-c3nc4ccccc4o3)c(O)c2)cc1	-2.2	-58.1	.	-0.2
COC1=C(OC)C(=O)C(Sc2ccc3ccccc3c2)=CC1=O	57.6*	8.1	-16.9	.
O=C(C[C@@H]1CC[C@H]2[C@@H](COC[C@H](O)CN2Cc2ccccc2F)O1)NC1CCC1	.	.	2.5	.
SMILES	TWEAK Fn14 block	TROY NFkB inh	LGR2 inh	HSP90 refold inh
CC(C)NC(=O)N(C)C[C@H]1Oc2c(NS(=O)(=O)c3ccc(F)cc3)cccc2C(=O)N([C@H](C)CO)C[C@H]1C	.	.	1.6	.
N#Cc1ccc(Nc2nc(-c3ccc(O)cc3O)cs2)cc1C(F)(F)F	85.8*	67.3*	.	.
COc1ccc(-c2csc(NC(=O)c3ccc(OCC(=O)N4CCOCC4)c(OC)c3)n2)cc1OC	81.5*	70.8*	.	-3.7
CC(C)(C)c1ccc(Cn2c(=N)n(CC(O)c3ccco3)c3ccccc32)cc1 (stereo not drawn)	69.5*	53.9*	.	-3.3
COc1ccccc1NC(=O)CCCC(=O)OCC(F)(F)C(F)F	62.7*	2.1	-7.5	-0.7
COc1ccc(NC(=O)Nc2ccc3c(c2)[C@H]2C[C@H](CC(=O)N4CCCCC4)O[C@@H](CO)[C@H]2O3)cc1	.	.	8.6	.
Cc1ccc(NC(=S)Nc2cccc3ccccc23)cc1	40.4	66.0*	3.9	-0.6
CCn1c(CNC(=O)C2CCCCC2)cc2cc(C)ccc21	53.6*	14.3	-0.3	1.2
Cc1cccc(-c2noc(-c3ccc4c(c3)OCO4)n2)c1	56.7*	42.1	66.3*	0.8
Cc1nonc1NC(=O)CSc1nc(C23CC4CC(CC(C4)C2)C3)nc2ccccc12	66.4*	-5.4	12.7	0.7
O=C(NCCc1ccncc1)[C@H]1N[C@H]2c3ccc(/C=C/c4ccccc4)c(=O)n3C[C@H]2[C@@H]1CO	.	.	6.9	.
CC(=O)NC[C@H]1[C@@H](c2ccc(-c3ccccc3)cc2)[C@H](CO)N1C(=O)C1CCC1	.	.	-20.6	.
COc1ccc(C(=O)NOCc2ccccc2)cc1	86.0*	47.1	73.3*	.
CCOC(=O)c1c(CSc2nc(C)cc(C)c2C#N)n(C)c2cc(Br)c(OC(C)=O)cc12	60.8*	27.0	11.9	-4.1
CC(=O)N1c2ccc(S(=O)(=O)NCC3CCC(C(=O)Nc4cccc(C)n4)CC3)cc2CC1C (stereo not drawn)	58.8*	22.1	5.7	-2.6
CO[C@H]1CN(C)C(=O)c2cc(NC(C)=O)ccc2OC[C@H](C)N(Cc2nccs2)C[C@H]1C	.	.	-7.1	.
CCOC(=O)c1cccc(Nc2nc(-c3cccnc3)nc3ccccc23)c1	68.9*	37.2	.	-2.5
CC1CCN(S(=O)(=O)c2ccc(NC(=O)c3ccncc3)cc2)CC1	1.8	20.2	4.6	0.8
C/C(=N\Nc1nc2ccccc2s1)c1cccs1	68.0*	-1.1	15.3	-4.2
CCOC(=O)c1cnc(SC2CCc3ccccc3C2=O)nc1N (stereo not drawn)	49.9	49.5	.	16.4*
COC1(OC)C(/C=C/c2ccc(Cl)cc2)C(C#N)(C#N)C1(OC)OC (stereo not drawn)	77.4*	12.6	.	5.7
COc1ccc(CN(C(=O)CSc2nnc(-c3ccc(F)cc3)o2)c2ccc(F)cc2)cc1	10.4	0.8	12.2	3.8
Cn1nnnc1Sc1ncnc2scc(-c3ccc(Br)cc3)c12	88.1*	60.4*	100.2*	.
CCC(=O)NC(c1ccc(Cl)cc1Cl)c1ccc2cccnc2c1O (stereo not drawn)	-29.5	-17.1	-4.8	3.1
COc1ccc2c3c(n(C)c2c1)[C@@H](CO)N(Cc1ccncc1)CC31CCN(C(=O)C2CCC2)CC1	.	.	-4.1	.
C=CCC[C@H](Cc1ccc(F)cc1)C(=O)OC[C@@H](Cc1c[nH]c2ccccc12)NC(=O)[C@H](CC=C)CC(=O)NCCO	21.1	21.1	6.4	.
O=C(Nc1cccc(Cl)c1)c1ccc2c(=O)n3c(nc2c1)CCCCC3	40.8	52.8*	.	2.3
